Test results as given in PubChem BioAssay (NCATS).
Inconclusive results are not listed. A number with no mark means an inactive call. Activity calls are given as the source filed them. The call rests on the fitted dose curve; in most records, active means well fitted inhibition curve with a large enough effect; inconclusive means small, poorly fitted or top-dose-only effect; inactive means flat fitted curve, though single readings scatter.

Assay: P-glycoprotein substrates identified in KB-8-5-11 adenocarcinoma cell line, qHTS therapeutic library screen (AID 1346987); further: nearly all actives have a fitted effect of over 65% in size
Conditions: KB-8-5-11 (P-gp overexpressing) viability, CellTiter-Glo, 72 h; series mostly up to 44.5 µM; activity change, negative = cytotoxicity: at the top concentration
Description: The ATP-binding cassette transporters P-glycoprotein (P-gp) is known to limit brain penetration of many chemotherapy drugs. […] As such, we developed a high-throughput screen (HTS) to identify substrates of P-gp from a series of chemical libraries including the National Center for Advancing Translational Sciences Pharmaceutical Collection NPC, 2,816 compounds), testing a total of 10,804 compounds, most of which have known mechanisms of action. We used the CellTiter-Glo viability assay to test library compounds against the parental KB-3-1 human cervical adenocarcinoma cell line and the colchicine-selected sub-line KB-8-5-11 that over-expresses P-gp. KB-8-5-11 cells were also tested in the presence of a P-gp inhibitor (tariquidar) to assess reversability of transporter-mediated resistance. Of the tested compounds, a total of 90 P-gp substrates were identified including 55 newly identified P-gp substrates. Substrates were confirmed using an orthogonal killing assay against HEK-293 cells transfected with P-gp. As exemplars, we confirmed that […] (cyclin-dependent kinase inhibitor); AT9283, (Janus kinase 2/3 inhibitor); ispinesib (kinesin spindle protein inhibitor); gedatolisib (PKI-587, phosphoinositide 3-kinase/mammalian target of rampamycin inhibitor); GSK-690693 (AKT inhibitor); and KW-2478 (heat shock protein 90 inhibitor) were substrates , and direct ATPase stimulation was assessed. ABCG2 was also found to confer high levels of resistance to AT9283, GSK-690693 and gedatolisib, while ispinesib, AT7519 and KW-2478 were weaker substrates.
The HeLa derivative cell line, KB-3-1, and its colchicine-selected, P-gp-overexpressing subline, KB-8-5-11 were maintained in DMEM with 10% FCS and Pen/Strep with glutamine at 37 degree C in 5% CO2. For KB-8-5-11 cells, colchicine was added to the medium at a concentration of 100 ng/mL. HEK-293 cells transfected with empty vector (pcDNA) or vector containing human ABCB1 (MDR-19) or ABCG2 (R-5) have been described previously (Robey, Lin, Qiu, Chan & Bates, 2011) and were maintained in EMEM supplemented with 10% FCS, Pen/Strep and glutamine with 2 mg/ml G418 to select for the expression of the transporter. Cultures were confirmed to be free of mycoplasma infection using the MycoAlert Mycoplasma Detection Kit (Lonza, Walkersville, MD). For the screen, assay medium was identical to culture medium except for KB-8-5-11 where colchicine was excluded from the medium.
All cell lines were plated into 1536-well plates at 500 cells/well in 5 uL media. Compounds were then pinned in dose-response using a 1536-head pin tool (Kalypsis, San Diego, CA) and plates were incubated at 37 degree C in 5% CO2 for an additional 72 h. CellTiter-Glo reagent (Promega) was dispensed into the wells, incubated for 5 min and luminescence was read on a ViewLux instrument (Perkin-Elmer). Cytotoxic compounds were defined as those that yielded a curve class of -1.1, -1.2, -2.1, -2.2, -2.3, or -2.4, a maximum response of >50% and an AC50 of < 10 uM. Cherry-picked hits from screening analysis were tested with both the KB pair of cell lines, and the pcDNA (empty vector control) and MDR-19 (P-gp overexpressing) pair were tested, in the absence and presence of tariquidar.
On the % scale 0 is the no-effect control and ±100 the full control effect.

SMILES | Potency | activity change, negative = cytotoxicity | outcome
CNCC(O)c1ccc(O)cc1 (stereo not given) | inactive | – | –
C[C@]12CCC(=O)C(O)=C1CC[C@@H]1[C@@H]2CC[C@]2(C)C(=O)CC[C@@H]12 | – | -3.32% | –
C#CCOC(C(=O)OCCN(C)C)(c1ccccc1)c1ccccc1 | – | 8.58% | –
CC(C)=CCOc1c2occc2cc2ccc(=O)oc12 | – | -27.8% | –
OCCOc1ccccc1 | inactive | – | –
N[C@@H](Cc1ccc(Oc2cc(I)c(O)c(I)c2)c(I)c1)C(=O)O | – | -1.25% | –
CCC1(C2=NCCN2)Cc2ccccc2O1 (stereo not given) | – | 5.72% | –
CNC(=O)c1ccc(N2C(=S)N(c3ccc(C#N)c(C(F)(F)F)c3)C(=O)C23CCC3)cc1F | inactive | – | –
NN=C(N)N | – | 30.9% | –
NCC(O)c1ccc(O)cc1 (stereo not given) | – | -13.2% | –
CC(=O)Nc1cc([As](=O)(O)O)ccc1O | – | 16.4% | –
CCCN1CCC[C@@H]2Cc3nc(N)ncc3C[C@H]21 | – | 1.36% | –
Nc1ccncc1 | – | 18.9% | –
Cn1cc(C2=C(c3cn(C4CCN(Cc5ccccn5)CC4)c4ccccc34)C(=O)NC2=O)c2ccccc21 | inactive | – | –
c1ccc2c(c1)Nc1ccccc1S2 | inactive | – | –
CN(C)[C@@H]1C(=O)C(C(N)=O)=C(O)[C@@]2(O)C(=O)C3=C(O)c4c(O)cccc4[C@@](C)(O)[C@H]3C[C@@H]12 | inactive | – | –
CC(CCc1ccccc1)NC(C)C(O)c1ccc(O)cc1 (stereo not given) | – | -23.4% | –
CC[N+]1(C)CCCC(OC(=O)C(O)(c2ccccc2)c2ccccc2)C1 (stereo not given) | – | -0.888% | –
NCCc1cc(O)c(O)cc1O | – | -4.97% | –
C=CCN1CC[C@]23c4c5ccc(O)c4O[C@H]2C(=O)CC[C@@]3(O)[C@H]1C5 | – | -10.6% | –

SMILES | Potency | activity change, negative = cytotoxicity | outcome
CN(C)CCN(C)CCc1ccc(Cl)c(Cl)c1 | – | – | inactive
Cc1cc(SCc2sc(-c3ccc(C(F)(F)F)c(F)c3)nc2C)ccc1OCC(=O)O | inactive | – | –
Cc1cccc(C)c1NC(=O)CN1CCCC1=O | inactive | – | –
CN1CCN(C(=O)O[C@H]2c3nccnc3C(=O)N2c2ccc(Cl)cn2)CC1 | – | 8.41% | –
O=C(O)c1ccc2[nH]cc(CCCCN3CC=C(c4ccccc4)CC3)c2c1 | – | -8.27% | –
O=C1CC[C@@]2(O)[C@H]3Cc4ccc(O)c5c4[C@@]2(CCN3CC2CC2)[C@H]1O5 | inactive | – | –
C[C@]12C/C(=C/O)C(=O)C[C@@H]1CC[C@@H]1[C@@H]2CC[C@@]2(C)[C@H]1CC[C@]2(C)O | – | 4.24% | –
NCC1(CC(=O)O)CCCCC1 | inactive | – | –
CCN(C(C)=O)c1cccc(-c2ccnc3c(C#N)cnn23)c1 | – | -12.1% | –
NP(N)(=O)NC(=O)c1ccc(F)cc1 | – | 11.7% | –
CC1NCCOC1c1ccccc1 (stereo not given) | – | -14.6% | –
Cc1ccc(S(=O)(=O)N[C@@H](CCCCN)C(=O)CCl)cc1 | – | -12.9% | –
COC[C@H]1OC(=O)c2coc3c2[C@@]1(C)C1=C(C3=O)C2CCC(=O)[C@@]2(C)C[C@H]1OC(C)=O (stereo not given in full) | – | 4.25% | –
C=C1CC[C@@]2(O)[C@H]3Cc4ccc(O)c5c4[C@@]2(CCN3CC2CC2)[C@H]1O5 | – | 10.9% | –
Cc1cccc(C)c1NC1=NCCCS1 | – | -25.5% | –
O=C(NC(O)C(Cl)(Cl)Cl)NC(O)C(Cl)(Cl)Cl (stereo not given) | – | -8.5% | –
O=[N+]([O-])c1cc([As](=O)(O)O)ccc1O | – | 0.112% [at 17.3 µM] | –
CC(C)(N)Cc1ccc(Cl)cc1 | – | 9.53% | –
COC[C@@H](NC(C)=O)C(=O)NCc1ccccc1 | – | 3.9% | –
CC(C)=CC1C(C(=O)OCc2cccc(Oc3ccccc3)c2)C1(C)C (stereo not given) | – | -23.4% | –
